# SMN2 splice enh: SMN2 splice variant enhancement; HEK293 SMN2-luciferase splicing reporter, luminescence, 30-36 h; Potency, µM (top dose mostly 46.1 µM), inactives show at the top dose activity change, positive = activation, actives largely listed as activators; 210,000 tested, 2.8% active; also: % of control where 0% means no effect; nearly all actives have a fitted effect of over 55% in size
#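 HEK293 cells carry an SMN2 […]–luciferase reporter in which exon 7 inclusion puts luciferase in frame. Cells were plated 10-12 h before compound addition, then incubated 30-36 h at 37C. ONE-Glo luminescence was read; sodium butyrate at 4.5 mM final served as control.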
# ELG1 genotoxic: genotoxicity induction in ELG1-luciferase HEK293T cells. HEK293T ELG1-luciferase reporter, luminescence, 16 h. 330,000 tested, 1.3% active. Potency, µM (titrated, usually from 46 µM), inactives show top-dose activity change, positive = activation, hits mostly activators; also: % of control where 0% means no effect; nearly all actives have a fitted effect of over 60% in size
#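 HEK293T cells expressing luciferase-tagged ELG1 were exposed to compound or DMSO vehicle for 16 hr at 37 °C and 5% CO2. Luciferase activity was then measured with ONE-Glo after 30 min at room temperature.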
# ELG1 DNA repair: blocks ELG1-dependent DNA repair in HEK293T cells | HEK293T ELG1-luciferase reporter, luminescence, 16 h; DNA damage induced by 5-fluorouridine | Potency, µM (titrated, usually from 46.1 µM), inactives show top-dose activity change, negative = inhibition, actives largely listed as inhibitors | 330,000 tested, 2.3% active | AID 504467; also: % is scaled to controls: 0 for no effect and ±100 for the full control effect; nearly all actives have a fitted effect of over 55% in size
#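 Luminescence from the luciferase reporter, measured 30 min after ONE-Glo reagent at room temperature, was the read-out. Beforehand, 2,000 cells per well were exposed for 16 hr at 37 °C to 5-fluorouridine together with compound or vehicle.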
# FLuc counter: counter-screen for miR-21 project: firefly luciferase inhibitors or activators | purified FLuc, Km substrates, luminescence inhibition | Potency, µM (top dose mostly 57.5 µM), inactives show at the top dose activity change, negative = inhibition, usual class: inhibitors | AID 588342 | P08659 | 360,000 tested, 6.9% active;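 also: plate controls were vehicle for no effect and reference inhibitor for full effect; nearly all actives have a fitted effect of over 55% in size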
# Target sequence (P08659 whole entry, looked up): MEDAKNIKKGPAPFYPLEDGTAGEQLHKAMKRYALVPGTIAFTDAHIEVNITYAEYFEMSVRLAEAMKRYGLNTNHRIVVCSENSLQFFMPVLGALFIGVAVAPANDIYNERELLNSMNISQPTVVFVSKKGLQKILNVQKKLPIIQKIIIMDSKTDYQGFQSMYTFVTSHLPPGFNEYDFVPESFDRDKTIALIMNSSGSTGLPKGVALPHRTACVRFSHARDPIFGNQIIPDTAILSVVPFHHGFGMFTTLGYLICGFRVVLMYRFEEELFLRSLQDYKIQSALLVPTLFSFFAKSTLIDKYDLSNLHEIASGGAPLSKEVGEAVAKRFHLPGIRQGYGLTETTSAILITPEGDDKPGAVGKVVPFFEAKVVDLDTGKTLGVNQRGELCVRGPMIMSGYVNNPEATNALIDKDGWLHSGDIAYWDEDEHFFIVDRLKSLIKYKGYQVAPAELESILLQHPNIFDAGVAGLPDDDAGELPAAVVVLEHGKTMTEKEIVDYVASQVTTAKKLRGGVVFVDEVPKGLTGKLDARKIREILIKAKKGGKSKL
#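 Biochemical qHTS of compounds, final roughly 60 µM downward over six points, against 10 nM purified firefly luciferase using Km concentrations of substrates (10 uM D-luciferin, 10 uM ATP) in Tris acetate pH 7.5 buffer; luminescence output.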
# NPC1 prom act: NPC1 promoter activation; Huh7 NPC1 promoter luciferase reporter, 24 h; Potency, µM (titrated, usually from 9.22 µM), for inactives: at the top dose activation, hits mostly activators; 320,000 tested, 2.4% active; AID 485313; also: % of control where 0% means no effect; nearly all actives have a fitted effect of over 60% in size
#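 NPC1 promoter–luciferase Huh7 cells; 24 h compound; luminescence.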
# Rab9 prom act: Rab9 promoter activation. 320,000 tested, 2.8% active. AID 485297. Potency, µM (doses to about 9.22 µM), without a hit: at the highest dose activation, negative = inhibition, most hits filed as activators. Huh7 Rab9 promoter-luciferase reporter, luminescence, 24 h; also: % of control where 0% means no effect; nearly all actives have a fitted effect of over 60% in size
#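 Measured in stably transfected Huh7 cells bearing a Rab9 promoter–luciferase construct: 24 h compound treatment at 37 °C, followed by luminescence detection.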
# * = called active by the depositor; ? = inconclusive; · = not tested or not shown; [ ] = dose if it differs, or a comment. Hits are enriched below; roughly 9.4% of the tested compounds scored in any of these assays. Calls follow the shape of the dose curve; as a rule, active = well fitted curve in the direction sought with a large enough effect; inconclusive = small, poorly fitted or top-dose-only effect, or another doubt; inactive = no such curve, though single readings can be large; an effect the other way counts as inactive or inconclusive. Potency is read from the fitted curve at half-maximal effect.
SMILES,SMN2 splice enh,ELG1 genotoxic,ELG1 DNA repair,FLuc counter,NPC1 prom act,Rab9 prom act
N#C/C(=C\Nc1ccccn1)C(=O)c1ccco1,5%[9.22 µM],·,·,·,·,·
CN[C@@H]1[C@H](O[C@H]2[C@@H](O[C@@H]3[C@@H](O)[C@@H](O)[C@@H](N=C(N)N)[C@@H](O)[C@@H]3N=C(N)N)O[C@@H](C)[C@]2(O)CO)O[C@H](CO)[C@@H](O)[C@@H]1O,-23%[20.6 µM],·,·,·,·,·
Cc1cc(C)c(NC(=O)c2sc3nc(C)cc(C)c3c2N)c(C)c1,-2%,·,·,-4%,·,·
CN(C)CCNCCN,-7%[9.22 µM],·,·,·,·,·
Oc1ccccc1-c1nnc(COc2ccc(Cl)cc2Cl)o1,?,13µM*,?,?,-1%,19%
CC(C)c1ccc2nc3sc(C(=O)N4CCc5ccccc5C4)c(N)c3cc2c1,16%,21%,?,17µM*,13%,17%
COc1ccc(CCNC(=O)c2nn(C)cc2Cl)cc1,11µM*,?,?,?,20%,19%
O=C1OCCC1Sc1nnc(-c2ccc3c(c2)OCO3)o1 (centres undefined),-28%,-1%,9%,9.5µM*,-4%,-2%
O=C(O)CN1C(=O)/C(=C/c2cccc(Cl)c2)Oc2ccccc21,·,-1%,1%,13µM*,-5%,3%
O=C(O)c1cccc(N/N=C(\N=Nc2ccccc2)c2ccccc2)c1,·,?,?,17µM*,?,?
O=C(Nc1ccc2oc(-c3ccccc3)nc2c1)c1cccnc1,-9%,14%,?,?,?,?
COC(=O)c1sc(-c2ccc(Cl)cc2)cc1N,·,?,?,6.7µM*,2.2µM*,2.5µM*
CC(C)c1ccc(-c2c(C#N)c(N)nc(SCC(=O)N3CCCCCC3)c2C#N)cc1,-18%,7%,?,-2%,-2%,0%
O=C(Nc1ccc(OCc2cc(=O)n3ccccc3n2)cc1)c1ccccc1Cl,·,·,·,6%,·,·
CCCCOC(=O)Nc1ccc(S(=O)(=O)Nn2cnnc2)cc1,4%,0%,1%,-8%,-2%,-3%
O=C(NCC(F)(F)F)Nc1cccnc1,-10%,1%,-9%,-1%,-7%,7%
CCN1CCc2nc3sc(C(=O)N4CCc5ccccc5C4)c(N)c3cc2C1,·,-6%,8%,?,-7%,0%
CC(C)(C)c1ccc(C(=O)NCc2ccccc2)cc1,·,17%,?,11µM*,23%,6.3µM*
N#Cc1ccc(Oc2nc(Nc3ccc(F)cc3)nc(N3CCCC3)n2)cc1,-24%,-7%,16µM*,-7%,0%,4%
C=C(C)CN=C1NN=C(c2cc(C)n(-c3ccc(C)cc3)c2C)CS1,?,0%,-8%,8.5µM*,?,?
C[C@H]1C[C@H]2[C@H]3CCC4=CC(=O)C=C[C@@]4(C)[C@]3(F)[C@H](O)C[C@]2(C)[C@@]1(O)C(=O)COP(=O)(O)O,3%[9.22 µM],·,·,·,·,·
c1ccc2c(c1)CC(N1CCN(c3cccc4c3OCCO4)CC1)C2,-27%,·,·,·,-11%[46.1 µM],-23%[46.1 µM]
CCOC(=O)C1CCN(c2nc(-c3ccc(Br)cc3)cs2)CC1,·,·,·,-2%,·,·
Cc1ccc2c(C)c(C(=O)N(Cc3ccc(N(C)C)cc3)Cc3ccco3)oc2c1C,-13%,·,·,3%,·,·
O=C(Nc1ccc(Cc2ccncc2)cc1)c1ccco1,19%,16%,?,19µM*,?,?
SMILES,SMN2 splice enh,ELG1 genotoxic,ELG1 DNA repair,FLuc counter,NPC1 prom act,Rab9 prom act
Fc1ccc(NC(=S)Nc2cccnc2)cc1,-9%,-8%,-13%,3%,-2%,-2%
CN(C)c1ccc(/C=C/c2nc3ccccc3c(=O)n2CCO)cc1,·,-2%,8%,-15%,15%,9%
CCN(CC)CCOC(=O)c1ccc(NC(=O)c2cc3cccc(OC)c3oc2=O)cc1,·,·,·,-9%,·,·
O=C(Cn1nc(-c2ccccc2)ccc1=O)Nc1ccc(N2CCN(C(=O)c3cccs3)CC2)cc1,·,-9%,-8%,5%,-3%,-1%
FC(F)(F)c1nc(-c2ccncc2)ncc1-c1nnnn1-c1ccccc1,-24%,-5%,-1%,2%,-2%,-7%
O=C(Nc1nnc(-c2ccc(F)cc2)s1)c1ccco1,·,?,?,2.7µM*,2.8µM*,3.2µM*
CN(C)/C=N/NC(=O)c1ccc(Cl)cc1,14%,0%,6%,0%,1%,-4%
CSc1ccc(CNc2ccc(C)cc2)cc1,-5%,?,?,9.5µM*,3.5µM*,4µM*
CCN1CCc2nc(NC(=O)c3ccccc3)sc2C1,10%,·,·,7.6µM*,·,·
COc1ccc(NC(=O)Nc2nc3ccccc3s2)cc1,·,?,?,2.4µM*,1.8µM*,1.6µM*
COCCN(C(=S)Nc1ccc(C)cc1)C(C)c1ccco1 (centres undefined),·,1%,24%,13µM*,0%,-1%
CC1CCC(NC(=O)C2COc3ccccc3O2)CC1 (centres undefined),·,15µM*,?,-5%,18%,20%
Cc1nncn1-c1ccc(C(=O)Nc2cc(F)ccc2F)cc1,·,·,·,0%,·,·
Fc1ccc(Nc2nc(SCc3cccc(F)c3)nc3ccccc23)cc1,·,·,·,1%,·,·
CC(=O)Nc1nonc1-c1nnc(SCC(=O)Nc2cc(C)ccc2C)n1-c1ccccc1,·,·,·,5%,·,·
Cc1cccc(C(=O)Nc2sc3c(c2C(=O)N2CCCCC2)CCC(C)C3)c1 (centres undefined),-11%,·,·,?,·,·
CCOC(=O)N1CCN(C(=O)CSCC(=O)Nc2nc(-c3ccc(Cl)s3)cs2)CC1,-11%,-3%,16µM*,-5%,11%,14%
C(=C\c1ccccc1)/C=N/Nc1nc2ccccc2s1,14µM*,?,?,2.4µM*,1.6µM*,1.3µM*
COc1ccc2nc(N3C(=O)CNC3=S)sc2c1,·,21µM*,?,2.4µM*,3.5µM*,1.3µM*
Cc1cccc(-c2nc3cc([N+](=O)[O-])ccc3o2)c1,16µM*,16µM*,?,1.7µM*,3.5µM*,1.6µM*
COC(=O)N/N=C/c1cc(C)n(-c2ccccc2)c1C,-1%[1.84 µM],?,?,8.5µM*,25%,?

# Screening data deposited in PubChem BioAssay by National Center for Advancing Translational Sciences (NCATS).
